PubChem BioAssay
For some of these results: Results with a measured potency or affinity are listed apart. Activity calls are given as the source filed them. Unless noted, how the calls were made is not given here.

Legend:
[1] = restoration of touch response, mutant HTT neurons – whole organism, C. elegans mechanosensory neurons, N-terminal huntingtin (AID 1599); conditions: C. elegans polyQ-huntingtin mechanosensory neurons, stronger effect = higher value
[2] = blockers of cytochrome c efflux from mitochondria – biochemical, purified mitochondria (AID 1603); conditions: stronger effect = lower value;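 further: mouse liver mitochondria challenged with calcium chloride; signal normalized to the plate average as 100%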
[3] = polyglutamine aggregate formation blockers (AID 1604); conditions: polyglutamine-induced protein aggregation inhibition assay; stronger effect = higher value; tested at 2.5 µM
[4] = glutamate transport activators, MN-1 cells, MN-1 cell line (AID 1612); conditions: MN-1 motor neuron cells, stronger effect = higher value;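 further: tested at 1 µM final; 0% = mean of DMSO vehicle wells on each plate; positive means more glutamate uptake than control and negative means less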
[5] = GFP-Q80 aggregate reduction, neuronal-like cells, cell-based, NGF-treated PC12, GFPQ80 (AID 1614); conditions: PC12 NGF-treated GFP-polyQ80 inclusion reduction;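 further: lower means fewer inclusions and 0 means no inclusions at all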
[6] = 75Q-TubH aggregate inhibition, S. cerevisiae, yeast (AID 1616); conditions: S. cerevisiae 75Q-TubH polyglutamine aggregation suppression; stronger effect = higher value
[7] = test system: Hepatitis C virus NS3 helicase; test: blockers of NS3h binding to ssDNA – biochemical, fluorescence polarization, LOPAC1280 library, primary screen (AID 687035; in the data active means inhibition above about 37%); conditions: Purified HCV NS3 helicase, Cy5-dT15 ssDNA binding fluorescence polarization; stronger effect = higher value; concentration not given here
[8] = compounds altering Cy5-DNA-NS3h complex signal – biochemical, LOPAC1280, artefact control for HCV NS3 helicase inhibitor project (AID 687037); conditions: Cy5-DNA-NS3h complex fluorescence interference counterscreen
[9] = blockers of cellular phospholipid synthesis – cell-based, LOPAC library, screen 4, primary screen (AID 1347384); conditions: animal cells, phospholipid biosynthesis inhibition screen; at 10 µM

| Compound | rescue above control [1] | cytochrome c release ratio [2] | inhibition of aggregation [3] [%] | glutamate uptake change [4] [%] | inclusion score [5] | aggregation suppression score [6] | inhibition [7] | fluorescence ratio (interference) [8] | outcome [9] |
| --- | --- | --- | --- | --- | --- | --- | --- | --- | --- |
| COc1ccc([C@@H]2CC(=O)c3c(O)cc(O[C@@H]4O[C@H](CO[C@H]5O[C@@H](C)[C@H](O)[C@@H](O)[C@H]5O)[C@@H](O)[C@H](O)[C@H]4O)cc3O2)cc1O | -5.33 | 0.96 | 83.3 | 7.48 | 2 | 1.41 | – | – | – |
| CC[C@H](C)C(=O)O[C@H]1CCC=C2C=C[C@H](C)C(CCC3C[C@@H](O)CC(=O)O3)[C@H]21 (some centres not stated) | -3.11 | 1.24 | 31.8 | 12.1 | – | 0.746 | – | – | – |
| CC(C)Oc1ccc2c(=O)cc(-c3ccccc3)oc2c1 | 6.51 | 0.9 | 12.7 | -13.2 | 2 | 0.599 | – | – | – |
| CC1(C)C2CC[C@]3(C)C(C(=O)C=C4[C@@H]5C[C@@](C)(C(=O)O)CC[C@]5(C)CC[C@]43C)[C@@]2(C)CC[C@@H]1O (some centres not stated) | 12 | 0.78 | 25.7 | -84.4 | – | 1.4 | – | – | – |
| COc1ccc(-c2cc(=O)c3c(O)cc(O[C@@H]4O[C@H](CO[C@H]5O[C@H](C)[C@@H](O)[C@H](O)[C@@H]5O)[C@@H](O)[C@H](O)[C@H]4O)cc3o2)cc1O | -9.51 | 0.94 | 75 | 6.61 | 2 | 1.82 | – | – | – |
| C[N+]1(C)C2CC(OC(=O)[C@@H](CO)c3ccccc3)CC1C1OC12 (some centres not stated) | -0.68 | 0.94 | 47.9 | -7.1 | 2 | 1.44 | – | – | – |
| CC(C)(C)NC[C@@H](O)COc1nsnc1N1CCOCC1 | -14.1 | 1.02 | -23.4 | 14.7 | 2 | 1.29 | – | – | – |
| CC1=C2C(=CO[C@H](C)[C@H]2C)C(=O)C(C(=O)O)=C1O | – | 0.99 | 68.3 | 33.3 | 2 | 0.187 | – | – | – |
| Nc1ccn(C2O[C@H](CO)[C@@H](O)[C@H]2O)c(=O)n1 (some centres not stated) | -6.6 | 1.18 | 63.9 | 6.93 | 2 | 1.06 | – | – | – |
| COC1=CC(C)[C@@H]2C[C@H]3OC(=O)C[C@H]4C(C)=C(OC)C(=O)C([C@@]34C)[C@@]2(C)C1=O (some centres not stated) | -7.37 | 0.85 | -1.96 | 12.8 | 2 | 1.57 | – | – | – |
| CC(=O)Oc1ccc2c(c1)CCC1C2CC[C@@]2(C)C1CC[C@@H]2OC(C)=O (some centres not stated) | 6.23 | 1 | 65.2 | -3 | – | 0.34 | – | – | – |
| NC(Cc1ccc(F)cc1)C(=O)O (configuration not stated) | 3.95 | 0.78 | 75 | 15.5 | 2 | 1.47 | – | – | – |
| C1CCN2C[C@H]3C[C@H](CN4CCCC[C@@H]34)[C@H]2C1 | -2.03 | 1.05 | 26.9 | 8.14 | 2 | 1.49 | – | – | – |
| O=C1NC(=O)C(c2ccccc2[N+](=O)[O-])=C1Nc1ccc(O)c(Cl)c1 | – | – | – | – | – | – | -2% (inactive) | 1 (inactive) | inactive |
| O=C(O)C1CCCN(CCC=C(c2ccccc2)c2ccccc2)C1 (configuration not stated) | – | – | – | – | – | – | -1% (inactive) | 0.9 (inactive) | – |
| COc1cccc(-c2cc(=O)c3ccccc3o2)c1N | – | – | – | – | – | – | -1% (inactive) | 1 (inactive) | inactive |
